Potency and caspase activation data for 40 compounds are collected here from PubChem BioAssay (Tox21).

The structures appear in SMILES notation. Records with an inconclusive call do not appear. A call without a number means that no potency is given here. Values without a mark were called inactive. Calls of active or inactive are those of the source. Calls come from the whole dose curve; as a rule, active = well fitted activation curve with a large enough effect in the repeat runs; inconclusive = weak or mixed curves; inactive = flat fitted curve, though single readings scatter.

The assay is described as follows: Caspase-3/7 induction in HepG2 cells by small molecules, qHTS assay (AID 1346978). Note: nearly all actives have a fitted effect of over 15% in size. The conditions noted are these: HepG2 caspase-3/7 activation, Caspase-Glo luminescence, 17 h; series mostly up to 92.4 µM. The text has this: National Center for Advancing Translational Sciences [NCATS] NIH Chemical Genomics Center [NCGC] U.S. Environmental Protection Agency [EPA] National Institutes of Environmental Health Sciences [NIEHS] National Toxicology Program [NTP] Assay overview: Apoptosis is a process of programmed cell death and plays a central role in the development of multicellular organisms. It is a highly regulated process and induces cell death by activating caspases, which are the members of cysteine aspartic acid-specific protease (caspase) family. Caspases involved in apoptosis are classified by their mechanism of action as initiator caspases (caspase-2, -8, -9 and -10) and executioner caspases (caspase-3, -6, and -7). Inhibition of apoptosis results in number of cancers, autoimmune diseases, inflammatory diseases and viral infection. To identify small molecule compounds that induce apoptosis, a homogeneous, luminescent Caspase-Glo 3/7 assay was used. Wild type HepG2 cells were used to screen Tox21 libraries for identifying caspase-3/7 activity inducers.
Assay Protocol Summary: HepG2 cells were dispensed at 2,000 per well in 5uL of culture medium into white solid bottom 1536-well plates (Corning Life Sciences, Corning, NY) using a Multidrop Combi (Thermo Scientific, Waltham, MA) dispenser. The assay plates were incubated at 37 C and 5% CO2 for 5hr, and then 23nL of compounds dissolved in DMSO and positive control were transferred using a Pintool station (Wako, San Diego, CA). The assay plates were incubated at 37C and 5% CO2 for 17hr. For caspase-3/7 activity read, 4uL of Caspase-Glo 3/7 reagent (Promega Corporation, Madison, WI) was added to each well of the assay plates using Flying Reagent Dispenser (FRD, Aurora Discovery, San Diego, CA) and incubated the assay plates at room temperature for 30min. The luminescence signal was quantified using a ViewLux plate reader (Perkin Elmer, Shelton, CT).
For orientation: qHTS replaces the single test concentration by a dilution series.
For `O=S(=O)(Oc1ccc(Cl)cc1)c1ccccc1`, the Potency entry was “inactive”.

Regarding `CCCCCCCCO[C@@H]1O[C@H](CO)[C@@H](O)[C@H](O)[C@H]1O`, the Potency result is “inactive”.

With `CN(Cc1ccc(C(C)(C)C)cc1)Cc1cccc2ccccc12`, the Potency result was “inactive”.

As to `O=[N+]([O-])c1ccc(NCCO)c(OCCO)c1`, the Potency entry was “inactive”.

Take `CCO[Si](CCCCl)(OCC)OCC`: the Potency entry is “inactive”.

Take `Cc1cccc(C)c1OCC(=O)N[C@@H](Cc1ccccc1)[C@@H](O)C[C@H](Cc1ccccc1)NC(=O)[C@H](C(C)C)N1CCCNC1=O`: the Potency entry is “inactive”.

On to `C=C1C(=C/C=C2\CCC[C@]3(C)[C@@H]([C@H](C)/C=C/[C@@H](O)C4CC4)CC[C@@H]23)C[C@@H](O)C[C@@H]1O`, for which the Potency entry was “inactive”.

As to `COCC(C)OC(C)=O` (stereo not given), the Potency entry is “inactive”.

Take `CN(C)C(=O)NC1(c2ccccc2)CCN(CC[C@@]2(c3ccc(F)c(F)c3)CN(C(=O)c3ccccc3)CCO2)CC1`: the Potency result was “inactive”.

Take `CCN(CC)CCOC(=O)C(c1ccccc1)C1CCCCC1` (stereo not given): the Potency result is “inactive”.

On to `COc1ccnc(CS(=O)c2nc3ccc(OC(F)F)cc3[nH]2)c1OC` (stereo not given), for which the Potency entry was “inactive”.

Take `COCCCN1CCC(NC(=O)c2cc(Cl)c(N)c3c2OCC3)CC1`: the Potency result is “inactive”.

On to `CC1=CC=C(C(C)C)CC1`, for which the Potency entry is “inactive”.

Take `NCC(=O)CCC(=O)O`: the Potency result was “inactive”.

Regarding `CCCCCCCCCCCCCCOS(=O)(=O)O`, the Potency entry was “inactive”.

Take `CC(C)O.CC(C)O.CCOC(=O)/C=C(\C)O.CCOC(=O)/C=C(\C)O.[Ti]`: the Potency result is “inactive”.

Take `O=C(OCCCCCCOC(=O)c1ccccc1)c1ccccc1`: the Potency entry was “inactive”.

In the case of `O=C1c2ccccc2S(=O)(=O)N1CCCCN1CCN(c2ncccn2)CC1`, the Potency entry is “inactive”.

`O=C(c1ccc(F)cc1)C1CCN(CCn2c(=S)[nH]c3ccccc3c2=O)CC1`: the Potency result was “inactive”.

Consider `C#Cc1cccc(Nc2ncnc3cc(OCCOC)c(OCCOC)cc23)c1`, for which the Potency entry is “inactive”.

For the compound `CC(C)(O)c1ccc(CNC(=O)c2cccnc2Oc2ccc(F)cc2)cc1`, the Potency entry was “inactive”.

Regarding `COc1ccc(C)cc1[N+](=O)[O-]`, the Potency result was “inactive”.

Consider `O=C(NCC1CN(c2ccc(N3CCOCC3=O)cc2)C(=O)O1)c1ccc(Cl)s1` (stereo not given), for which the Potency entry was “inactive”.

With `O=C(Nc1ccc(S(=O)(=O)N2CCOCC2)cc1)c1cc(Cl)ccc1NS(=O)(=O)c1ccc(Cl)s1`, the Potency result was “inactive”.

Consider `CCOC(=O)C(O)c1ccccc1` (stereo not given), for which the Potency result is “inactive”.

Consider `CN1CCN(C(c2ccccc2)c2ccccc2)CC1`, for which the Potency entry was “inactive”.

For `ClCCOCCOCCCl`, the Potency result is “inactive”.

As for `COc1cccc(N(C)C(=S)Oc2ccc3c(c2)CCCC3)n1`, the Potency result was “inactive”.

On to `CC1=CCCC(C)(C)C12CCC(C)O2` (stereo not given), for which the Potency entry was “inactive”.

In the case of `C/C=C(/C(=C/C)c1ccc(OC(C)=O)cc1)c1ccc(OC(C)=O)cc1`, the Potency entry is “inactive”.

As for `Cc1[nH]c(C)c(Cl)c(=O)c1Cl`, the caspase activation was 0.0051% [at 19 µM].

Regarding `OCCN1CCN(CCCN2c3ccccc3C=Cc3ccccc32)CC1`, the Potency entry was “inactive”.

`NCCCN1CCOCC1`: the Potency entry was “inactive”.

Consider `CCCCNc1ccc(C(=O)OCCOCCOCCOCCOCCOCCOCCOCCOCCOC)cc1`, for which the Potency result is “inactive”.

As for `CCCCCCCCCCCCCCCCCCOS(=O)(=O)O`, the Potency entry is “inactive”.

As to `COC(C)OC`, the Potency entry was “inactive”.

Take `Cc1cc(N)c2cc(NC(=O)Nc3ccc4nc(C)cc(N)c4c3)ccc2n1`: the Potency result was “inactive”.

With `CCOCC(O)COc1ccc(NC(=O)CC[S+](C)C)cc1` (stereo not given), the Potency entry was “inactive”.

Take `CC(C)OC(=O)C(C)N(C(=O)c1ccccc1)c1ccc(F)c(Cl)c1` (stereo not given): the Potency result is “inactive”.

As to `CC/C=C\CCOC(=O)CC`, the Potency result is “inactive”.
